Inconclusive results are not listed. A call without a number means that no potency is given here. Values without a mark were called inactive. Active and inactive are the calls of the source. The call rests on the fitted dose curve; in most records, active means well fitted activation curve with a large enough effect in the repeat runs; inconclusive means weak or mixed curves; inactive means flat fitted curve, though single readings scatter.

We go through 40 compounds from PubChem BioAssay (Tox21).

This test is described as follows: A CellTox Green Cytotoxicity Assay to monitor cytotoxicity in HEK293 cells - 24 hour (AID 1224875). Further: nearly all actives have a fitted effect of over 45% in size. The note with it: CellTox Green fluorescence; series mostly up to 76.8 µM; activity change: at the top concentration. An excerpt: National Center for Advancing Translational Sciences [NCATS]
NIH Chemical Genomics Center [NCGC]
U.S. Environmental Protection Agency [EPA]
National Institutes of Environmental Health Sciences [NIEHS]
National Toxicology Program [NTP]
Cell-based models are critical for drug discovery. Determining the natural cytotoxic effects resulting from test compounds is an essential research activity. A CellTox Green Cytotoxicity Assay to monitor cytotoxicity in real time of continues cell culture during 40 hours of the compound treatment was used to screen Tox21 10K library compounds in Hek293 cells. CellTox Green Cytotoxicity Assay is a nonlytic, homogeneous, biofluorescent method to measure cytotoxicity in cell culture after experimental manipulation. The assay system uses a proprietary asymmetric cyanine dye that is excluded from viable cells but preferentially stains the dead cell's DNA. […] Viable cells produce no appreciable increases in fluorescence. Therefore, the fluorescence signal produced by the binding interaction with dead cell DNA is proportional to cytotoxicity.
The mixture of Hek293 cell suspension and reagents were dispensed at 600cells/6 ul/well in 1536-well tissue culture treated black solid bottom plates using a Multidrop dispenser. After the assay plates were incubated at a 37 C/5% CO2 incubator for 5 hours, 23 nL of compounds dissolved in DMSO, positive and negative controls was transferred to the assay plate by a pintool work station. The plates were incubated at 37 C for 40 hours. The fluorescence intensity were measured at 0h, 8h, 16h, 24h, 32h and 40h time points using ViewLux plate reader during compound treatment.
Turning to `CC(=O)O[C@]1(C(C)=O)CC[C@H]2[C@@H]3C=C(C)C4=CC(=O)CC[C@]4(C)[C@H]3CC[C@@]21C`, the Potency entry was “inactive”.
On the same count and under the same terms, under `Nc1ccc(O)c(N)c1` stands “inactive”.
Still for that read-out and setting: then `NCCOCCO`, with “inactive”.
Same read-out and setting: then `c1ccc2c(c1)[nH]c1ccccc12`, with “inactive”; and `O=S1(=O)CCCO1`, with “inactive”.
`Cc1cccc(Nc2ccccc2C(=O)O)c1C`: the Potency entry was “inactive”.
On to `O=C(O)CCCCCCCCCCCC(=O)O`, for which the Potency result was “inactive”.
Take `C=CC(=O)OCCCC`: the Potency result is “inactive”.
Still for that read-out and setting: then `C=C[C@@]1(C)CC(=O)[C@]2(O)[C@@]3(C)[C@@H](O)CCC(C)(C)[C@@H]3[C@H](O)[C@H](OC(C)=O)[C@@]2(C)O1`, with “inactive”; and `CC(=O)Oc1ccc(C(c2ccc(OC(C)=O)cc2)c2ccccn2)cc1`, with “inactive”; and `CC(=O)[C@@]1(O)CC[C@H]2[C@@H]3C[C@H](C)C4=CC(=O)C=C[C@]4(C)[C@@]3(F)[C@@H](O)C[C@@]21C`, with “inactive”.
Still for that read-out and setting: under `CC(C)=CCO` stands “inactive”; under `Cc1ccc2c(c1)C(=O)OC2=O`, “inactive”; under `O=C(O)COCCN1CCN(C(c2ccccc2)c2ccc(Cl)cc2)CC1` (stereo not given), “inactive”.
As for `NCCN`, the Potency result is “inactive”.
In the case of `O=C(O)c1cc(=O)[nH]c(=O)[nH]1`, the Potency entry was “inactive”.
On to `CCCCCCCCCCCCCO`, for which the Potency entry was “inactive”.
As to `CN(Cc1cnc2nc(N)nc(N)c2n1)c1ccc(C(=O)N[C@@H](CCC(=O)O)C(=O)O)cc1`, the Potency entry is “inactive”.
In the case of `CN(C)/N=N/c1nc[nH]c1C(N)=O`, the Potency entry was “inactive”.
The same measure, in the same setting: then `CC1(C)OC(=O)NC1=O`, with “inactive”; and `CCC(Cc1c(I)cc(I)c(N)c1I)C(=O)O` (stereo not given), with “inactive”; and `CN1CCOCC1`, with “inactive”.
On to `Cc1ccc(/C(=C\CN2CCCC2)c2ccccn2)cc1`, for which the Potency entry was “inactive”.
The same measure, in the same setting: under `Cc1ccc(N)c([N+](=O)[O-])c1` stands “inactive”.
Still for that read-out and setting: then `CC(C)(Oc1ccc(Cl)cc1)C(=O)O`, with “inactive”.
As for `CC(=O)[C@H]1CC[C@H]2[C@@H]3CC=C4C[C@@H](O)CC[C@]4(C)[C@H]3CC[C@]12C`, the Potency entry was “inactive”.
Same read-out and setting: then `c1ccc2ncccc2c1`, with “inactive”.
The same measure, in the same setting: then `Clc1ccc(Sc2cc(Cl)c(Cl)cc2Cl)cc1`, with “inactive”.
For `O=[Se](O)O`, the “activity change” value is 16.9%.
For the compound `c1ccc2c(c1)ccc1cc3c(ccc4ccccc43)cc12`, the Potency entry is “inactive”.
Same read-out and setting: under `NC[C@H](O)c1ccc(O)c(O)c1` stands “inactive”; under `CC(C)[N+](C)(CCOC(=O)C1c2ccccc2Oc2ccccc21)C(C)C`, “inactive”.
Consider `CCCCCCCC/C=C\CCCCCCCC(=O)O`, for which the Potency entry is “inactive”.
For `CCCCCC=O`, the Potency result is “inactive”.
The same measure, in the same setting: then `CC1(C)O[C@@H]2C[C@H]3[C@@H]4C[C@H](F)C5=CC(=O)C=C[C@]5(C)[C@@]4(F)[C@@H](O)C[C@]3(C)[C@]2(C(=O)CO)O1`, with “inactive”; and `CCCCCC1C(=O)CCC1CC(=O)OC` (stereo not given), with “inactive”.
On to `CC1=CC(C)(C)Nc2ccccc21`, for which the “activity change” value was -2.73%.
Turning to `COC(=O)CC(=O)OC`, the Potency result was “inactive”.
Same read-out and setting: then `Cc1ccc(S(=O)(=O)NCl)cc1`, with “inactive”; and `CCOC(=O)C(C)Oc1ccc(Oc2cnc3cc(Cl)ccc3n2)cc1` (stereo not given), with “inactive”.
